Data taken from PubChem BioAssay (NCATS).
Several values for one entry are separate records, joined by “and”; a condition that tells them apart may be missing. Identical values can stand only once. Records with an inconclusive call do not appear. Activity calls are given as the source filed them. The call rests on the fitted dose curve; in most records, active means well fitted inhibition curve with a large enough effect; inconclusive means small, poorly fitted or top-dose-only effect; inactive means no such curve, though single readings can be large or run the other way.

target: Cytochrome P450 3A4 (Homo sapiens) (UniProt P08684); experiment: qHTS Assay for Inhibitors and Substrates of Cytochrome P450 3A4 (AID 884); conditions: recombinant CYP3A4, Luciferin-PPXE luminescence; series mostly up to 57.1 µM; activity change, negative = inhibition: at the top concentration; further: nearly all actives have a fitted effect of over 50% in size
Sequence (P08684 whole entry, looked up): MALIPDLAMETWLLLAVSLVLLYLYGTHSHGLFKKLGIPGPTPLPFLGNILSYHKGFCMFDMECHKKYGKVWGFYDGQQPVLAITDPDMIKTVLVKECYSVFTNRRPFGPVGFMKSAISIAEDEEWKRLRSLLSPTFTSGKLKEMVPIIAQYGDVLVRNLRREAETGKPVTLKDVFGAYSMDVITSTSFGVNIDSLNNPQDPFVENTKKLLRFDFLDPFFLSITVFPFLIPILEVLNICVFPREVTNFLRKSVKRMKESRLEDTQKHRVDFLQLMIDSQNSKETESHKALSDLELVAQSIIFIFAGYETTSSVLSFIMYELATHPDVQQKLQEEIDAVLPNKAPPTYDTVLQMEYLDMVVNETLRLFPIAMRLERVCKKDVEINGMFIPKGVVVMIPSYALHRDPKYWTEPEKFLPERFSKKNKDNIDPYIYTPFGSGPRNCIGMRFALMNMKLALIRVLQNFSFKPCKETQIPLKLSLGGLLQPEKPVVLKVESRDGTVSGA
Method in brief: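 Luminescent readout of luciferin produced by CYP3A4 (20 nM) dealkylation of Luciferin-PPXE, 25 uM (its KM). NADPH-driven reaction ran 60 min at RT after 10 min compound preincubation; data scaled to 57 uM ketoconazole as 100% inhibition.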
On the % scale 0 is the no-effect control and ±100 the full control effect; potency means the concentration at half of the fitted maximal effect.

Potency, active:
COC(=O)CC1C(C)(C)C(OC(C)=O)[C@@]2(O)C=C3C4CC(=O)OC(c5ccoc5)[C@]4(C)CCC3[C@@]1(C)C2=O (stereo partly specified) 7.94 µM
CC1(C)C(=O)CC[C@@]2(C)C1CC(O)[C@@]1(C)C3=CC(=O)OC(c4ccoc4)[C@]3(C)CCC21 (stereo partly specified) 15.8 µM
COc1cc(OC)c2c(=O)c(OC)c(-c3ccc(OC)c(OC)c3)oc2c1 1.26 µM
COC(=O)CC1C(C)(C)C(=O)C2CC3=C4CC(=O)OC(c5ccoc5)[C@]4(C)CCC3[C@@]1(C)C2=O (stereo partly specified) 1.58 µM
CC(=O)OC1CC2C(C)(C)C(O)CC(O)[C@@]2(C)C2CC[C@@]3(C)C(=CC(=O)OC3c3ccoc3)[C@]12C (stereo partly specified) 3.98 µM
COC(=O)CC1C(C)(C)C(O)C2CC3=C4C=C(OC)OC(c5ccoc5)[C@]4(C)CCC3[C@@]1(C)C2=O (stereo partly specified) 10 µM
COc1ccc2c(c1)OCC(Cc1ccc(OC)c(O)c1)C2=O (stereo unspecified) 25.1 µM
CCCCCC(=O)Cc1cc(O)cc(O)c1C(=O)Oc1cc(CC(=O)CCCCC)c(C(=O)O)c(OC)c1 15.8 µM
COC(=O)CC1C(C)(C)C(OC(C)=O)C2CC3C4CC(=O)OC(c5ccoc5)[C@]4(C)CCC3[C@@]1(C)C2=O (stereo partly specified) 0.631 µM
C=C[C@](C)(O)CCC1C(=C)CCC2[C@@](C)(CO)CCC[C@@]12C (stereo partly specified) 2.51 µM
COc1cccc2c1CCC1CC(=O)CC[C@@]21C (stereo partly specified) 15.8 µM
CNc1ccccc1C(=O)N1CCc2c([nH]c3ccccc23)C1=O 1 µM
C/C=C(\C)C(=O)OC1[C@@H]2C=C3C4CC(=O)OC(c5ccoc5)[C@]4(C)CCC3[C@@](C)(C2=O)C(C(O)C(=O)OC)C1(C)C (stereo partly specified) 12.6 µM
COc1ccc2c(c1)OCC(Cc1ccc(OC)c(OC)c1)C2O (stereo unspecified) 7.94 µM and 12.6 µM
Cc1ccc2c(c1)CC[C@H]1CC(=O)CC[C@@]21C 15.8 µM
O=c1cc(-c2cccc(O)c2)oc2ccc(O)cc12 3.98 µM
COC1(C)CCC2OC2(C)CCC2C1CC2(C)C (stereo unspecified) 10 µM
C=C1C2CC[C@@]3(C)C(c4ccoc4)OC(=O)C[C@@]13OC1CC(=O)C(C)(C)C(CC(=O)OC)[C@]12C (stereo partly specified) 5.01 µM
COc1cc2c(cc1OC)Cc1cc(OC)c(OC)cc1Cc1cc(OC)c(OC)cc1C2 12.6 µM
CC(C)/C(O)=C1/C(=O)OC(c2ccoc2)[C@@]2(C)C(O)C(O)[C@@]34OC5(C)OC67CC(C)(C(O)[C@@]6(O)C(O)[C@@]3(O5)C12)C(CC(=O)O)[C@@]74C (stereo partly specified) 12.6 µM
CC[C@H](C)[C@H](NC(=O)OCC1c2ccccc2-c2ccccc21)C(=O)O 31.6 µM
C=C1C2CC[C@@]3(C)C(c4ccoc4)OC(=O)C[C@@]13OC1CC(=O)C(C)(C)C(C(O)C(=O)OC)[C@]12C (stereo partly specified) 2.51 µM

Activity change, negative = inhibition, inactive:
O=c1ccn([C@H]2C[C@H](O)[C@@H](CO)O2)c(=O)[nH]1 -3.36%
C=CC1=C(C(=O)O)N2C(=O)C(NC(=O)/C(=N\O)c3csc(N)n3)C2SC1 (stereo unspecified) -11.8%
NCC1O[C@@H](OC2C(N)C[C@H](N)[C@@H](O[C@H]3OC(CO)C(O)C(N)C3O)C2O)C(N)C(O)C1O (stereo partly specified) -2.15%
CC1=CC(=O)[C@@H]2C[C@H]1C2(C)C -14.3%
CCN(CC)Cc1ccc(Nc2ccnc3cc(Cl)ccc23)cc1O 61.1%
CC(C)[C@H]1CC[C@@H](C)C[C@H]1O -6.9%
CC1=C(C2=C(C)C(C(C)C)C3=C(C(=O)C(O)C3O)C2O)C(O)C2=C(C(O)C(O)C2=O)C1C(C)C (stereo unspecified) -24.6%
O=C(O)C1OC(O)C(O)C(O)C1O (stereo unspecified) -15.9%
C[C@@H]1O[C@@H](O[C@H]2[C@H](Oc3cc(O)c4c(c3)O[C@H](c3ccc(O)cc3)CC4=O)O[C@H](CO)[C@@H](O)[C@@H]2O)[C@H](O)[C@H](O)[C@H]1O -29.8%
Cc1cc(=O)oc2cc(O[C@@H]3O[C@H](C(=O)O)[C@@H](O)[C@H](O)[C@H]3O)ccc12 -7.35%
COC1OC2COC(c3ccccc3)OC2C(O)C1O (stereo unspecified) -7.61%
Nc1ccn([C@H]2C[C@H](O)[C@@H](CO)O2)c(=O)n1 -13.3%
O=c1[nH]c(=O)n([C@@H]2O[C@H](CO)[C@@H](O)[C@H]2O)cc1Br -3.8%
NCC1O[C@@H](O[C@@H]2C(O)[C@H](O[C@H]3OC(CO)C(O)C(N)C3O)[C@@H](N)C[C@H]2N)C(N)C(O)C1O (stereo partly specified) -10.8%
